Data as given in ChEMBL document CHEMBL4808148, “HDAC6 screening dataset using tau-based substrate in an enzymatic assay yields selective inhibitors and activators” (2021).
In all, about 5,600 compounds went through this assay and about 150 (2.7%) showed an effect of 50% or more. The sample holds strong results, similar compounds and a random draw of the others, so the mix is not that of the screen.

Target: T1, Protein deacetylase HDAC6 (Homo sapiens) (UniProt Q9UBN7)
T1 sequence (whole entry): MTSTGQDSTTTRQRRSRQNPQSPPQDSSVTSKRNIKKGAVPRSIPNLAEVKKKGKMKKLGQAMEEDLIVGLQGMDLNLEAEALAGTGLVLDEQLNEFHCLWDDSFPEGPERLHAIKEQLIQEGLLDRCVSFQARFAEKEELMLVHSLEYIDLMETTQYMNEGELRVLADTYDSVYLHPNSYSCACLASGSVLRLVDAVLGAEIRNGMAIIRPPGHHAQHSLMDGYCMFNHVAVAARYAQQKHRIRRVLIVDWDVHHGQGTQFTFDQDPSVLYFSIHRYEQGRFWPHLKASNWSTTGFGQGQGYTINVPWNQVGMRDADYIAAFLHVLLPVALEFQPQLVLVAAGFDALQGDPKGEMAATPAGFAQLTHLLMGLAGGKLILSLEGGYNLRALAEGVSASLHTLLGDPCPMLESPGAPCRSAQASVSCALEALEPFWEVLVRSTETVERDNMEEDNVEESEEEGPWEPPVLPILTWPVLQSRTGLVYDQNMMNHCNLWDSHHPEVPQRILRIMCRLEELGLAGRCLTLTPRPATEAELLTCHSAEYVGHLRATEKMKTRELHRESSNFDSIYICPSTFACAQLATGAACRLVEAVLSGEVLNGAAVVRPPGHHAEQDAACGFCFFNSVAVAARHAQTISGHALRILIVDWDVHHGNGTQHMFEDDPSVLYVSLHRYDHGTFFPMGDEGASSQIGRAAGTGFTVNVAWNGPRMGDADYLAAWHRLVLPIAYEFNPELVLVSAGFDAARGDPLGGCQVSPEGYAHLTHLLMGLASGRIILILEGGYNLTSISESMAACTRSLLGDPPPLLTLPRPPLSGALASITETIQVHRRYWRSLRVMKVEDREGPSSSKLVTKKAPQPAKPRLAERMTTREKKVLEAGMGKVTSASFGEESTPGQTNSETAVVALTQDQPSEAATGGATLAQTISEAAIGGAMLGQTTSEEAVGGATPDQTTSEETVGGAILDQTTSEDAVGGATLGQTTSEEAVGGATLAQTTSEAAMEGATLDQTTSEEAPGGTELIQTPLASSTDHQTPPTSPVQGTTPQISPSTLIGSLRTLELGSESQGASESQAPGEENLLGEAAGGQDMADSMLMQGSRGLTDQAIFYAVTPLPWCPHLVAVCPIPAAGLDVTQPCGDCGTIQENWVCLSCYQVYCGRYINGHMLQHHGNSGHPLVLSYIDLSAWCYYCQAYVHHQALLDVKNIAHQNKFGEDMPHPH
Settings: at 10 µM

| SMILES | inhibition [%] |
| --- | --- |
| Oc1ccc2c(c1)CC[C@H](c1ccccc1)[C@@H]2c1ccc(OCCN2CCCC2)cc1 | -2.46 |
| CN(C)c1ccc(C(=C2C=CC(=[N+](C)C)C=C2)c2ccc(N(C)C)cc2)cc1 | 59.7 |
| N=C(N)NCCC[C@H](N)C(=O)NCC(=O)N[C@@H](CC(=O)O)C(=O)N[C@@H](CO)C(=O)O | 5.37 |
| CN(C)Cc1c(C(=O)NCCOc2ccc(C(=O)NO)cc2)oc2ccccc12 | 97.9 |
| O=C(/C=C/c1ccc(O)cc1)c1ccc(O)cc1O | 99.7 |
| Nc1ccn([C@@H]2O[C@@](CO)(CCl)[C@@H](O)[C@H]2F)c(=O)n1 | -1.66 |
| O=C(NCC(=O)N1CCCCC1)Nc1ccc2nnsc2c1 | 4.96 |
| O=C(O)CCCCCCCCC(=O)O | 0.43 |
| Cc1ccc2c(N3CCN(CCc4cccc(N5CCNC5=O)c4)CC3)cccc2n1 | -3.2 |
| Nc1cc2c3ccccc3ccc2c2ccccc12 | 23.6 |
| COc1ccc(-c2cc(=O)c3c(OC)c(OC)c(OC)c(OC)c3o2)cc1 | -4.13 |
| C[C@H](NC(=O)/C(C#N)=C/c1ccc(O)c(O)c1)c1ccccc1 | 20.7 |
| O=C(Nc1ccc(C(=O)O)c(O)c1)c1ccccc1 | 95.5 |
| N#C/C(=C\c1cn(-c2ccccc2)c2ccccc12)C(=O)O | -2.69 |
| CCN(CC)c1ccc(/C=N/NC(=O)c2ccc(O)cc2)cc1 | 49.5 |
| CC[C@]1(O)C[C@@H]2CN(CCc3c([nH]c4ccccc34)[C@@](C(=O)OC)(c3cc4c(cc3OC)N(C)[C@H]3[C@@](O)(C(N)=O)[C@H](O)[C@]5(CC)C=CCN6CC[C@]43[C@@H]65)C2)C1 | -4.06 |
| O=C1c2c(O)ccc(O)c2C(=O)c2c(NCCNCCO)ccc(NCCNCCO)c21 | 16 |
| CN(CCc1ccc(Cl)c(Cl)c1)CCN1CCCC1 | 3.41 |
| CC(=O)Oc1ccccc1C(=O)Nc1ccccc1 | 24.1 |
| O=C1NC(=O)/C(=C/c2ccc3c(c2)OC(F)(F)O3)S1 | -1.91 |
| COc1cc2nc(N3CCN(C(=O)C4CCCO4)CC3)nc(N)c2cc1OC (stereo not given) | 79 |
| Cc1nc2ccccc2c(-c2ccc3c4c(ccnc24)CCO3)c1[C@H](OC(C)(C)C)C(=O)O | -1.87 |
| COc1ccc(-c2cc(=O)c3c(O)cc(O[C@@H]4O[C@H](CO[C@@H]5O[C@@H](C)[C@H](O)[C@@H](O)[C@H]5O)[C@@H](O)[C@H](O)[C@H]4O)cc3o2)cc1O | 8.42 |
| O=C(/C=C/c1ccc(O)c2c1[C@@H](C(=O)O[C@H](Cc1ccc(O)c(O)c1)C(=O)O)[C@H](c1ccc(O)c(O)c1)O2)O[C@H](Cc1ccc(O)c(O)c1)C(=O)O | 3.93 |

| SMILES | inhibition [%] |
| --- | --- |
| COc1cc2ncnc(Nc3cccc(Br)c3)c2cc1OC | -6.11 |
| CC(=O)OC1C[C@H]2C(C)(C)C(=O)C=C[C@]2(C)[C@H]2CC[C@@]3(C)[C@H](c4ccoc4)OC(=O)[C@H]4O[C@]43[C@]12C (stereo not given in full) | -9.28 |
| Cc1cccc(/C=C/c2ccccc2)n1 | 98.2 |
| CS(=O)(=O)Nc1ccc2oc3c(OC(F)F)ccc(C(=O)Nc4c(Cl)cncc4Cl)c3c2c1 | -3.43 |
| Nc1n[nH]c2nnc(-c3c(-c4ccccc4)nn4ccccc34)cc12 | 1.45 |
| CS(=O)(=O)N(Cc1ccco1)CC(O)Cn1c2ccccc2c2ccccc21 (stereo not given) | -5.79 |
| COc1cc2c(c(OC)c1OC)-c1c(cc3c(c1OC)OCO3)C[C@@H](C)[C@@H](C)C2 | -5.94 |
| CC(C)=CCC[C@](C)(O)[C@H]1CC[C@]2(C)[C@@H]1[C@H](O)C[C@@H]1[C@@]3(C)CC[C@H](O)C(C)(C)[C@@H]3[C@@H](O)C[C@]12C | -3.01 |
| O=C(Nc1ccc(O)cc1)c1ccccc1O | 44.6 |
| Cc1ccc2[nH]c(=O)c(C3=NN(C(=O)CCC(=O)O)C(c4ccc(Br)cc4)C3)c(-c3ccccc3)c2c1 (stereo not given) | -0.13 |
| O=C(CN1CCN(Cc2ccc3c(c2)OCO3)CC1)N1c2ccccc2Sc2ccccc21 | 4.21 |
| O=C(O)C(O)Cc1ccc(O)c(O)c1 (stereo not given) | 6.01 |
| CC(=O)Nc1ncc([N+](=O)[O-])s1 | -3.88 |
| CC/C(=C(\c1ccc(OCCN(C)C)cc1)c1cccc(O)c1)c1ccccc1 | -4.47 |
| c1ccc(-c2ccc(CNc3nc(-c4ccccn4)nnc3-c3ccccc3)cc2)cc1 | 6.43 |
| CC(C)n1nccc1-c1ncccc1COc1cccc(O)c1C=O | 0.21 |
| Cc1ccc(C(=O)Cn2c3c(sc2=N)CCCC3)cc1 | 85.8 |
| COc1ccc(O)cc1 | 1.74 |
| N#Cc1cccc(-c2c[nH]c3ncnc(N4CCOCC4)c23)c1 | -3.83 |
| Cc1cc(C)c(N)c(C#Cc2cccc(F)c2)n1 | 93 |
| N#C/C(=C\c1ccc(O)c(O)c1)C(=O)NCCCCc1ccccc1 | 1.74 |
| CSc1ccc(C(=O)N[C@@H]2CCCC[C@@H]2NC(=O)CNC(=O)c2cc(C(F)(F)F)ccc2NC(=O)NC(C)C)cc1 | -5.32 |
| N#Cc1c[nH]c2c(C(=O)N3CCN(CCc4ccc(F)cc4)CC3)cccc12 | 4.22 |
| COc1ccc2nc(NC(=O)Nc3ccccc3)sc2c1 | 58.2 |

| SMILES | inhibition [%] |
| --- | --- |
| CCN(CCNC(=O)Nc1ccccc1Br)c1cccc(C)c1 | -8.23 |
| O=C(N/N=C/c1ccccc1O)c1ccccc1O | 77.3 |
| O=C(CCCCCCNC(=O)c1cnc(N(c2ccccc2)c2ccccc2)nc1)NO | 97.5 |
| CCOC(=O)[C@@]1(CCCCCCOc2ccc(Cl)cc2)CO1 | -2.98 |
| C=C1C(=O)[C@@]23C(CC[C@@H]1[C@H]2O)[C@@]12CO[C@]3(O)[C@@H](O)[C@@H]1C(C)(C)CC[C@@H]2O (stereo not given in full) | -6.66 |
| Nc1c2ccccc2nc2ccccc12 | 4.21 |
| COc1cccc(OC)c1-c1cc(C(=O)NC2(C(=O)O)C3CC4CC(C3)CC2C4)nn1-c1ccnc2cc(Cl)ccc12 (stereo not given) | 0.43 |
| Cn1nnc(-c2ccc(-c3ccc(N4C[C@H](CO)OC4=O)cc3F)cn2)n1 | 86.8 |
| Fc1ccc(-c2cncc(CN3CCN(c4cccc5c4OCCO5)CC3)c2)cc1 | 2 |
| COc1cc(/C=C/c2ccc(O)cc2)cc(OC)c1 | -1.8 |
| CN[C@H](CC(C)C)C(=O)N[C@H]1C(=O)N[C@@H](CC(N)=O)C(=O)N[C@H]2C(=O)N[C@H]3C(=O)N[C@H](C(=O)N[C@H](C(=O)O)c4cc(O)cc(O)c4-c4cc3ccc4O)[C@H](O[C@H]3C[C@](C)(N)[C@@H](O)[C@H](C)O3)c3ccc(c(Cl)c3)Oc3cc2cc(c3O[C@@H]2O[C@H](CO)[C@@H](O)[C@H](O)[C@H]2O[C@H]2C[C@](C)(NCc3ccc(-c4ccc(Cl)cc4)cc3)[C@@H](O)[C@H](C)O2)Oc2ccc(cc2Cl)[C@H]1O | 0.32 |
| CC(C)(Sc1ccncc1-c1ccc(C#N)c2ccccc12)C(=O)O | 2.75 |
| C/C(=N\NC(=O)C(NC(=O)c1ccccc1)c1n[nH]c(=O)c2ccccc12)c1cccc(Br)c1 (stereo not given) | 0.86 |
| Cc1ccc2c(c1)c1c(n2CCc2ccc(C)nc2)CCN(C)C1 | 0.41 |
| Fc1ccc2c(CCNCc3cccc(OCC(F)(F)C(F)F)c3)c[nH]c2c1 | 4.2 |
| C[C@@H]1O[C@@]2(CS1)CN1CCC2CC1.C[C@H]1O[C@]2(CS1)CN1CCC2CC1 | -5.94 |
| CCCc1c(OCCCOc2ccc(OCC(=O)O)cc2)ccc(CC=O)c1O | -1.53 |
| COc1ccc(-c2coc3cc(O)ccc3c2=O)cc1 | 62.6 |
| O=C1N=C(NCc2cccs2)S/C1=C\c1ccc2ncccc2c1 | 13.2 |
| O=c1c2ccccc2oc2ccccc12 | 37.9 |
| COC(=O)C1=C(C)NC(C)=C(C(=O)OC/C=C/c2ccccc2)C1c1cccc([N+](=O)[O-])c1 (stereo not given) | -8.71 |
| CSc1cc2c(cc1C(F)(F)F)N(C(=O)Nc1cccnc1)CC2 | 1.32 |
